Experimental data as given in PubChem BioAssay (NCATS).
Inconclusive results are not listed. Where a call stands in place of a potency, no number is given. Unmarked numbers belong to inactive results. Active and inactive are the calls of the source. Calls follow the shape of the dose curve; as a rule, active = well fitted curve in the direction sought with a large enough effect; inconclusive = small, poorly fitted or top-dose-only effect, or another doubt; inactive = no such curve, though single readings can be large; an effect the other way counts as inactive or inconclusive.

What was measured:
[1] = Quantitative highthroughput screen to assess conditional lethalithy of NOMO1 cells grown in RPMI1640 with dialyzed fetal bovine serum (RPMI+ds) (AID 1963877); also: nearly all actives have a fitted effect of over 30% in size; also: potency is read from the fitted curve at half-maximal effect; as to viability: series mostly up to about 46 µM
Method in brief: (§1)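 Each medium arm—HPLM with 10% dialyzed FBS, or RPMI1640 with 5 mM glucose and 10% untreated or dialyzed FBS—was screened against an 11-point, 3-fold compound titration for 48 h at 37 °C, with CellTiter-Glo luminescence as endpoint.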

[2] = Quantitative highthroughput screen to assess conditional lethalithy of NOMO1 cells grown in Human Plasma-Like Medium with dialyzed fetal bovine serum (HPLM+ds) (AID 1963878); also: nearly all actives have a fitted effect of over 35% in size; also: potency is read from the fitted curve at half-maximal effect
Method in brief: as §1

[3] = Quantitative highthroughput screen to assess conditional lethalithy of SEM cells grown in RPMI1640 with unreated serum (RPMI+s) (AID 1963883); also: nearly all actives have a fitted effect of over 35% in size; also: potency is read from the fitted curve at half-maximal effect
Method in brief: as §1

[4] = Quantitative highthroughput screen to assess conditional lethalithy of P12 Ichikawa cells grown in Human Plasma-Like Medium with dialyzed fetal bovine serum (HPLM+ds) (AID 1963879); details: Potency: viability; also: nearly all actives have a fitted effect of over 35% in size; also: potency is read from the fitted curve at half-maximal effect; as to viability: series mostly up to about 46 µM
Method in brief: as §1

[5] = Quantitative highthroughput screen to assess conditional lethalithy of P12 Ichikawa cells grown in RPMI1640 with dialyzed fetal bovine serum (RPMI+ds) (AID 1963880); details: Potency: P12-Ichikawa viability; also: nearly all actives have a fitted effect of over 35% in size; also: potency is read from the fitted curve at half-maximal effect
Method in brief: as §1

[6] = Quantitative highthroughput screen to assess conditional lethalithy of P12 Ichikawa cells grown in RPMI1640 with untreated serum (RPMI+s) (AID 1963881); details: Potency: viability; also: nearly all actives have a fitted effect of over 35% in size; also: potency is read from the fitted curve at half-maximal effect; as to viability: series mostly up to about 46 µM
Method in brief: as §1

[7] = Quantitative highthroughput screen to assess conditional lethalithy of SEM cells grown in Human Plasma-Like Medium with dialyzed fetal bovine serum (HPLM+ds) (AID 1963882); also: nearly all actives have a fitted effect of over 35% in size; also: potency is read from the fitted curve at half-maximal effect; as to viability: series mostly up to about 46 µM
Method in brief: as §1

[8] = Quantitative highthroughput screen to assess conditional lethalithy of SEM cells grown in RPMI1640 with dialyzed fetal bovine serum (RPMI+ds) (AID 1963884); also: nearly all actives have a fitted effect of over 35% in size; also: potency is read from the fitted curve at half-maximal effect; as to viability: series mostly up to about 46 µM
Method in brief: as §1

[9] = Cellular viability qHTS for adrenocortical cancer (ACC) cell line SW-13 (AID 1963989); details: SW-13 ACC cells viability, CellTiter-Glo, 48 h; activity (max response): hits give low values;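 also: cells grown in serum-free medium with ITS supplement; nearly all actives have a fitted effect of over 65% in size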
Method in brief: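 Compound titrations (up to 46 uM final, in DMSO) were applied to SW-13 cells for 48 h at 37C/5% CO2. Reading used CellTiter-Glo after 20 min at room temperature; fitted curves yielded IC50 and efficacy.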

[10] = Cellular viability qHTS for adrenocortical cancer (ACC) cell line NCI-H295R (AID 1963990); also: nearly all actives have a fitted effect of over 60% in size
Method in brief: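 Readout: CellTiter-Glo luminescence, 20 min RT. Exposure: 48 h, 37C/5% CO2. Cells: NCI-H295R, ITS-DMEM serum-free. Range: up to 46 uM. Analysis: 4PL fit, IC50 plus efficacy.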

| SMILES | Potency [1] | Potency [2] | Potency [3] | Potency [4] | Potency [5] | Potency [6] | Potency [7] | Potency [8] | activity (max response) [9] [%] | Potency [10] |
| --- | --- | --- | --- | --- | --- | --- | --- | --- | --- | --- |
| CCOC(=O)[C@H](CCc1ccccc1)N[C@@H](C)C(=O)N1[C@@H](C(=O)O)C[C@H]2CCC[C@@H]21 | 23.5 µM (active) | 23.5 µM (active) | 20.9 µM (active) | – | – | – | – | – | – | – |
| CC(C)=CCCC(C)=CCCC(C)=CCCC(C)=CCCC(C)=CCCC(C)=CCCC(C)=CCCC(C)=CCCC(C)=CCO | inactive | – | – | inactive | inactive | inactive | inactive | – | – | – |
| COCCCCC(=NOCCN)c1ccc(C(F)(F)F)cc1 | – | 18.7 µM (active) | – | inactive | – | – | – | – | – | – |
| O=C(O)[C@H](CC(=O)N1C[C@@H]2CCCC[C@H]2C1)Cc1ccccc1 | – | inactive | – | inactive | inactive | inactive | inactive | inactive | – | – |
| CC(C)N(C[C@H]1O[C@@H](n2cnc3c(N)ncnc32)[C@H](O)[C@@H]1O)C1CC(CCc2nc3ccc(C(C)(C)C)cc3[nH]2)C1 (stereo partly specified) | – | 5.88 µM (active) | 1.05 µM (active) | 1.05 µM (active) | 3.71 µM (active) | – | – | 11.7 µM (active) | 7.65 | inactive |
| COc1cc2c(cc1OC)CN(CCc1ccc(NC(=O)c3cccc4c(=O)c5cccc(OC)c5[nH]c34)cc1)CC2 | – | 1.32 µM (active) | 1.05 µM (active) | 1.18 µM (active) | 2.96 µM (active) | 3.72 µM (active) | 4.18 µM (active) | 0.935 µM (active) | -3.54 | inactive |
| O=C1C(CCC(O)c2ccc(F)cc2)C(c2ccc(O)cc2)N1c1ccc(F)cc1 (stereo unspecified) | inactive | – | inactive | inactive | inactive | inactive | inactive | inactive | – | – |
| COC1CCC(N(C(=O)C2CCC(C)CC2)c2cc(C3=CCCCC3)sc2C(=O)O)CC1 (stereo unspecified) | inactive | – | – | – | 14.8 µM (active) | – | – | – | 0.0132 | inactive |
| NC(=O)c1cccc(N)c1 | – | inactive | – | inactive | inactive | inactive | inactive | – | -2.32 | inactive |
| NC1CCC(Nc2nc(Nc3ccc(C(=O)N4CCCCC4)cc3)c3ncn(-c4cccc(F)c4)c3n2)CC1 (stereo unspecified) | – | inactive | inactive | inactive | inactive | inactive | inactive | inactive | – | – |
| COC(=O)[C@@H]1CC2=CC(=O)CC[C@]2(C)[C@@]23O[C@@H]2C[C@@]2(C)[C@H](CC[C@@]24CCC(=O)O4)[C@@H]13 | inactive | – | inactive | inactive | inactive | inactive | inactive | inactive | – | – |
| Cn1cc(-c2cnn3c(N)c(Br)c([C@H]4CCCNC4)nc23)cn1 | – | 1.32 µM (active) | 2.35 µM (active) | 2.96 µM (active) | 2.64 µM (active) | – | 0.935 µM (active) | 1.05 µM (active) | – | – |
| Cc1c(C)n(Cc2ccc(-c3ccccc3C(=O)O)cc2)c2ccc(C(=O)N[C@@H](C)c3ccc([N+](=O)[O-])cc3)cc12 | 9.35 µM (active) | – | inactive | – | 10.5 µM (active) | – | inactive | inactive | – | – |
| CC(=O)O[C@]1(C(C)=O)CC[C@@H]2[C@@H]3C[C@H](C)C4=CC(=O)CC[C@]4(C)[C@H]3CC[C@@]21C | inactive | – | inactive | inactive | inactive | – | inactive | inactive | – | – |
| Oc1ccc(C=Cc2cc(O)cc(O)c2)cc1 | – | 14.8 µM (active) | 11.8 µM (active) | – | – | – | – | 20.9 µM (active) | – | – |
| C[C@]12C=CC(=O)C=C1CC[C@@H]1[C@@H]2[C@@H](O)C[C@@]2(C)[C@@H]1CC[C@]2(O)C(=O)CO | – | – | – | 16.6 µM (active) | 7.43 µM (active) | 6.62 µM (active) | 6.62 µM (active) | – | – | – |
| CC[C@H]1OC(=O)[C@H](C)[C@@H](O[C@H]2C[C@@](C)(OC)[C@@H](O)[C@H](C)O2)[C@H](C)[C@@H](O[C@@H]2O[C@@H](C)C[C@H](N(C)C)[C@@H]2O)[C@](C)(O)C[C@@H](C)C(=O)[C@H](C)[C@@H](O)[C@]1(C)O | – | 9.35 µM (active) | 10.5 µM (active) | 16.6 µM (active) | – | – | – | – | – | – |
| Clc1ccc2ncc(-c3cccc(NC4CNC4)n3)n2c1 | – | 20.9 µM (active) | – | – | – | 23.5 µM (active) | – | – | 12.3 | inactive |
| CC(C)N(CC[C@H](c1ccccc1)c1cc(CO)ccc1O)C(C)C | – | – | inactive | inactive | inactive | inactive | inactive | – | – | – |
| Cc1[nH]c(C=C2C(=O)Nc3ccc(S(=O)(=O)N(C)c4cccc(Cl)c4)cc32)c(C)c1C(=O)N1CCN(C)CC1 | – | – | 11.8 µM (active) | 18.7 µM (active) | 14.8 µM (active) | 18.7 µM (active) | 13.2 µM (active) | 6.62 µM (active) | – | – |
